Results: PubChem BioAssay (NCATS)
Inconclusive results are not listed. Activity calls are given as the source filed them. The call rests on the fitted dose curve; in most records, active means well fitted curve in the direction sought with a large enough effect; inconclusive means small, poorly fitted or top-dose-only effect, or another doubt; inactive means no such curve, though single readings can be large; an effect the other way counts as inactive or inconclusive.

Tests used:
[1] = Quantitative High-Throughput drug screen in 47 multiple myeloma cell lines against the NCATS MIPE library collection: FR4_PLB cell viability assay (AID 1918924; further: nearly all actives have a fitted effect of over 35% in size)
Procedure, shortened: (§1)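 Luminescent ATP measurement with CellTiter-Glo gives viability, scaled between DMSO-only wells (100%) and media-only wells (0%). Cells, 500 per well, faced library compounds for 48 hours at 37C.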

[2] = Quantitative High-Throughput drug screen in 47 multiple myeloma cell lines against the NCATS MIPE library collection: Delta47_JCRB cell viability assay (AID 1918925; further: nearly all actives have a fitted effect of over 45% in size)
Procedure, shortened: as §1

[3] = Quantitative High-Throughput drug screen in 47 multiple myeloma cell lines against the NCATS MIPE library collection: EJM_DSMZ cell viability assay (AID 1918926; further: nearly all actives have a fitted effect of over 30% in size)
Procedure, shortened: as §1

[4] = Quantitative High-Throughput drug screen in 47 multiple myeloma cell lines against the NCATS MIPE library collection: AMO1_DSMZ cell viability assay (AID 1918927; further: nearly all actives have a fitted effect of over 30% in size)
Procedure, shortened: as §1

[5] = Quantitative High-Throughput drug screen in 47 multiple myeloma cell lines against the NCATS MIPE library collection: ARP1_JJKsccF8 cell viability assay (AID 1918928; further: nearly all actives have a fitted effect of over 40% in size)
Procedure, shortened: (§2)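 ATP readout (CellTiter-Glo), 48 h drug incubation, 37 °C/5% CO2, 500 cells per well; normalisation to DMSO (100%) and media-only (0%) controls.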

[6] = Quantitative High-Throughput drug screen in 47 multiple myeloma cell lines against the NCATS MIPE library collection: ARD_JJKsccE7 cell viability assay (AID 1918929)
Procedure, shortened: as §1

[7] = Quantitative High-Throughput drug screen in 47 multiple myeloma cell lines against the NCATS MIPE library collection: KMM1_JCRB cell viability assay (AID 1918960); further: nearly all actives have a fitted effect of over 30% in size
Procedure, shortened: as §2

[8] = Quantitative High-Throughput drug screen in 47 multiple myeloma cell lines against the NCATS MIPE library collection: KHM11_PLB cell viability assay (AID 1918962); further: nearly all actives have a fitted effect of over 35% in size
Procedure, shortened: as §1

[9] = Quantitative High-Throughput drug screen in 47 multiple myeloma cell lines against the NCATS MIPE library collection: JIM3_ECACC cell viability assay (AID 1918963; further: nearly all actives have a fitted effect of over 35% in size)
Procedure, shortened: as §1

[10] = Quantitative High-Throughput drug screen in 47 multiple myeloma cell lines against the NCATS MIPE library collection: INA6_PLB cell viability assay (AID 1918965; further: nearly all actives have a fitted effect of over 55% in size)
Procedure, shortened: (§3)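 Steps: seed 500 cells per well; pin-transfer MIPE 4.0 library; incubate 48 h at 37C, 5% CO2, humidified; add CellTiter-Glo, 5 min room temperature; read luminescence.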

[11] = Quantitative High-Throughput drug screen in 47 multiple myeloma cell lines against the NCATS MIPE library collection: JJN3_DSMZ cell viability assay (AID 1918966; further: nearly all actives have a fitted effect of over 50% in size)
Procedure, shortened: as §1

[12] = Quantitative High-Throughput drug screen in 47 multiple myeloma cell lines against the NCATS MIPE library collection: H1112_PLB cell viability assay (AID 1918967; further: nearly all actives have a fitted effect of over 30% in size)
Procedure, shortened: as §1

[13] = Quantitative High-Throughput drug screen in 47 multiple myeloma cell lines against the NCATS MIPE library collection: Karpas25_ECACC cell viability assay (AID 1918968; further: nearly all actives have a fitted effect of over 35% in size)
Procedure, shortened: as §1

[14] = Quantitative High-Throughput drug screen in 47 multiple myeloma cell lines against the NCATS MIPE library collection: KMS12BM_JCRB cell viability assay (AID 1918971); further: nearly all actives have a fitted effect of over 35% in size
Procedure, shortened: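 qHTS of the MIPE 4.0 collection: 500 myeloma cells/well, 48 h drug exposure at 37C in 5% CO2, then CellTiter-Glo for 5 min at room temperature before luminescence reading.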

[15] = Quantitative High-Throughput drug screen in 47 multiple myeloma cell lines against the NCATS MIPE library collection: KMS12PE_JCRB cell viability assay (AID 1918972); further: nearly all actives have a fitted effect of over 30% in size
Procedure, shortened: as §3

[16] = Quantitative High-Throughput drug screen in 47 multiple myeloma cell lines against the NCATS MIPE library collection: KMS20_JCRB cell viability assay (AID 1918973); further: nearly all actives have a fitted effect of over 45% in size
Procedure, shortened: as §1

[17] = Quantitative High-Throughput drug screen in 47 multiple myeloma cell lines against the NCATS MIPE library collection: Karpas620_DSMZ cell viability assay (AID 1918959); further: nearly all actives have a fitted effect of over 30% in size
Procedure, shortened: as §1

[18] = Quantitative High-Throughput drug screen in 47 multiple myeloma cell lines against the NCATS MIPE library collection: Karpas417_ECACC cell viability assay (AID 1918961); details: Karpas417 myeloma viability, CellTiter-Glo ATP luminescence, 48 h; viability (% of DMSO): at 45.8 µM (top of the series)
Procedure, shortened: as §3

[19] = Quantitative High-Throughput drug screen in 47 multiple myeloma cell lines against the NCATS MIPE library collection: KMS27_JCRB cell viability assay (AID 1918970); further: nearly all actives have a fitted effect of over 30% in size
Procedure, shortened: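 ATP-based viability (CellTiter-Glo luminescence) is measured in cells treated 48 h with approved and investigational drugs at 37 °C. Controls are DMSO-only wells for full viability and media-only wells for none.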

[20] = Quantitative High-Throughput drug screen in 47 multiple myeloma cell lines against the NCATS MIPE library collection: JIM1_ECACC cell viability assay (AID 1918964)
Procedure, shortened: as §1
Potency means the concentration at half of the fitted maximal effect.

Compound	Potency [1]	Potency [2]	Potency [3]	Potency [4]	Potency [5]	Potency [6]	Potency [7]	Potency [8]	Potency [9]	Potency [10]	Potency [11]	Potency [12]	Potency [13]	Potency [14]	Potency [15]	Potency [16]	Potency [17]	Potency [18]	Potency [19]	Potency [20]
C=CCn1c(=O)c2cnc(Nc3ccc(N4CCN(C)CC4)cc3)nc2n1-c1cccc(C(C)(C)O)n1	0.132 µM (active)	0.418 µM (active)	1.48 µM (active)	0.59 µM (active)	1.18 µM (active)	0.264 µM (active)	0.332 µM (active)	0.833 µM (active)	0.59 µM (active)	0.526 µM (active)	0.743 µM (active)	0.469 µM (active)	0.332 µM (active)	0.526 µM (active)	0.118 µM (active)	8.33 µM (active)	–	–	–	–
COc1cc2nccc(Oc3ccc(NC(=O)C4(C(=O)Nc5ccc(F)cc5)CC4)cc3)c2cc1OC	26.4 µM (active)	18.7 µM (active)	2.96 µM (active)	1.87 µM (active)	16.6 µM (active)	2.96 µM (active)	2.96 µM (active)	–	–	–	1.66 µM (active)	11.8 µM (active)	5.26 µM (active)	11.8 µM (active)	7.43 µM (active)	–	5.26 µM (active)	inactive	4.69 µM (active)	–
Nc1ncnc2c1c(-c1cccc(OCc3ccccc3)c1)cn2C1CC(CN2CCCC2)C1 (centres undefined)	26.4 µM (active)	0.059 µM (active)	23.5 µM (active)	16.6 µM (active)	16.6 µM (active)	1.18 µM (active)	4.18 µM (active)	5.26 µM (active)	0.0833 µM (active)	6.62 µM (active)	5.9 µM (active)	16.6 µM (active)	0.148 µM (active)	23.5 µM (active)	9.35 µM (active)	0.132 µM (active)	5.9 µM (active)	–	18.7 µM (active)	–
Cc1ccc(C(=O)Nc2cccc(C(F)(F)F)c2)cc1-c1ccc2nc(NCCN3CCOCC3)ncc2c1	10.5 µM (active)	13.2 µM (active)	16.6 µM (active)	3.72 µM (active)	8.33 µM (active)	2.64 µM (active)	–	0.743 µM (active)	13.2 µM (active)	–	16.6 µM (active)	14.8 µM (active)	5.26 µM (active)	8.33 µM (active)	2.64 µM (active)	1.66 µM (active)	2.64 µM (active)	1.18 µM (active)	2.96 µM (active)	–
COc1cc2ncnc(Nc3ccc(F)c(Cl)c3)c2cc1NC(=O)C=CCN1CCCCC1	26.4 µM (active)	5.26 µM (active)	20.9 µM (active)	2.96 µM (active)	23.5 µM (active)	9.35 µM (active)	8.33 µM (active)	3.32 µM (active)	6.62 µM (active)	3.72 µM (active)	20.9 µM (active)	8.33 µM (active)	2.96 µM (active)	18.7 µM (active)	1.87 µM (active)	2.96 µM (active)	2.96 µM (active)	–	4.18 µM (active)	–
C[C@@H](Oc1cc(-n2cnc3ccc(CN4CCN(C)CC4)cc32)sc1C(N)=O)c1ccccc1C(F)(F)F	0.0332 µM (active)	0.0418 µM (active)	23.5 µM (active)	0.0743 µM (active)	0.105 µM (active)	0.0264 µM (active)	0.0332 µM (active)	–	0.0372 µM (active)	–	18.7 µM (active)	–	20.9 µM (active)	0.0469 µM (active)	–	–	–	–	–	–
O=C1CCC[C@@H]2[C@H]3CCC[N+]4([O-])CCC[C@@H](CN12)[C@@H]34 (some centres undefined)	inactive	inactive	inactive	inactive	inactive	inactive	–	–	–	inactive	–	–	inactive	–	–	–	inactive	–	–	–
O=C(Nc1ncc(-c2cc(C(F)F)nn2-c2c(Cl)cccc2Cl)s1)C1CC1	0.235 µM (active)	0.332 µM (active)	0.209 µM (active)	0.235 µM (active)	0.418 µM (active)	0.296 µM (active)	0.264 µM (active)	0.935 µM (active)	0.264 µM (active)	0.296 µM (active)	1.32 µM (active)	0.469 µM (active)	0.662 µM (active)	1.05 µM (active)	0.372 µM (active)	0.469 µM (active)	–	–	0.0833 µM (active)	–
COc1cccc2c(NCc3ccccc3)nc(-n3c(N)nc4ccccc43)nc12	6.62 µM (active)	2.96 µM (active)	6.62 µM (active)	1.05 µM (active)	7.43 µM (active)	4.69 µM (active)	1.66 µM (active)	3.32 µM (active)	2.96 µM (active)	–	6.62 µM (active)	7.43 µM (active)	2.64 µM (active)	9.35 µM (active)	2.35 µM (active)	2.96 µM (active)	1.48 µM (active)	–	1.05 µM (active)	1.87 µM (active)
O=C(NCCS(=O)(=O)c1ccc(C(F)(F)F)cn1)c1ccc(Cl)cc1	inactive	inactive	inactive	–	inactive	inactive	inactive	inactive	inactive	inactive	inactive	inactive	–	0.0235 µM (active)	inactive	–	inactive	0.0235 µM (active)	–	–
